Screen size: about 220,000 compounds; about 2,000 (0.91%) were called active. Inconclusive results (about 2%) are left out. The list is a sample of the results. Potency and affinity values are given separately. Values without a mark were called inactive. Rule as the data show it: inconclusive = inhibition above about 80% without an active follow-up result; inactive = below that; test concentration not stated here.
Assay: M. tuberculosis H37Rv growth inhibitors, H37Rv strain (AID 1626);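 also: bacteria incubated seven days before Alamar blue readout; 0% = bacteria only wells and 100% = bacteria with antibiotic wells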
Details: hits give high values, concentration not given here
For Cc1ccc(NC(=O)CSC2=NCCN2)cc1, the inhibition was -0.03%.
With CCOc1ccc(NC(=O)CSc2nccn2C)cc1 the inhibition was -4.59%.
With CCCCOc1ccc(NC(=O)CN2CCN(C(=O)OCC)CC2)cc1 the inhibition was -7.38%.
Work on COc1cc2c(cc1OC)C(c1ccco1)CC(=O)N2 (stereo not drawn) yielded an inhibition of -0.34%.
COc1cc(/C=C/c2ccc3cccc([N+](=O)[O-])c3n2)ccc1OCC(=O)O showed an inhibition of 6.21%.
With CC(=O)Nc1ccc(/C=C/c2ccc3c([N+](=O)[O-])cccc3n2)cc1 the inhibition was -0.6%.
Work on Cc1ccc(C(c2sc3nc(C)nn3c2O)N2CCOCC2)cc1 (stereo not drawn) yielded an inhibition of -3.42%.
For COc1ccc(NC(=O)c2nc[nH]c2C(=O)N[C@@H](C)C(=O)OC(C)(C)C)cc1, the inhibition was 5.92%.
In the case of CNC(=O)c1[nH]cnc1C(=O)Nc1ccc(C)cc1, the inhibition is reported as 16.9%.
For CNC(=O)c1[nH]cnc1C(=O)Nc1ccc(OC)cc1, the inhibition was 5.16%.
Cc1ccc(NC(=O)c2nc[nH]c2C(=O)Nc2ccc(C)cc2)cc1 gave an inhibition of -0.81%.
Work on CCOC(=O)c1ccc(NC(=O)c2nc[nH]c2C(=O)N[C@@H](CC(C)C)C(=O)OCc2ccccc2)cc1 yielded an inhibition of -7.55%.
CCOC(=O)c1ccc(NC(=O)c2nc[nH]c2C(=O)NC)cc1 showed an inhibition of -7.95%.
With Cc1ccc(CSc2ncnc3ccccc23)cc1 the inhibition was 5.46%.
For CCCOc1ccc(C(=O)NCC2OCCc3ccccc32)cc1OC (stereo not drawn), the inhibition was -1.65%.
For CCOC(=O)C1CCCN(C2CC(=O)N(c3cccc(C)c3)C2=O)C1 (stereo not drawn), the inhibition was -3.61%.
Compound CN(C)c1c(F)cc(C(=O)NCc2ccccc2)cc1F has an inhibition of -11.1%.
Compound CN(CC(=O)Nc1ccc(Cl)cc1)CC(=O)Nc1cc(Cl)ccc1C#N has an inhibition of -1.32%.
Compound ClCc1csc(N/N=C/c2cccs2)n1 has an inhibition of -4.27%.
CNc1nc(OC)nc(N2CCOCC2)n1 showed an inhibition of -9.75%.
CSc1cccc(CN2CCN(Cc3ccccc3)C(CCO)C2)c1 (stereo not drawn) showed an inhibition of 3.04%.
With O=C1c2ccccc2S(=O)(=O)c2cc(C(=O)N3CCN(c4ccc(Cl)cn4)CC3)ccc21 the inhibition was 5.58%.
CSc1nnc(-c2ccccc2)c(-c2ccccc2)n1 showed an inhibition of 13.9%.
For CSc1ncc(-c2ccccc2)cn1, the inhibition was 2.05%.
Compound COc1ccccc1-c1ccc(SCc2ccc(F)cc2)nn1 has an inhibition of -3.99%.
With O=C(O)/C=C/C(=O)Nc1ccc(C(=O)c2ccccc2)cc1 the inhibition was -9.86%.
Compound CCOc1ccc(-c2cn3ccccc3n2)cc1 has an inhibition of 1.22%.
Compound CCOC(=O)c1cccc(S(=O)(=O)N(CCO)Cc2cc3cc(OC)ccc3[nH]c2=O)c1 has an inhibition of -6.73%.
COc1ccc(NCc2nc3ccccc3n2CCOc2ccccc2)cc1 showed an inhibition of 77.4%.
Work on Cc1ccc(NCc2nc3ccccc3n2CCOc2ccccc2)cc1 yielded an inhibition of 4.17%.
For CC(OC(=O)C1CC1)C(=O)Nc1cc(C(F)(F)F)ccc1Cl (stereo not drawn), the inhibition was -2.2%.
O=C(OC(c1ccccc1)c1nccc2ccccc12)c1cccc([N+](=O)[O-])c1 (stereo not drawn) gave an inhibition of 2.31%.
CC(C)C(OC(=O)c1ccccc1)c1nccc2ccccc12 (stereo not drawn) gave an inhibition of 1.56%.
Compound O=C(CC1SC(=Nc2ccccc2)N(CCc2c[nH]c3ccccc23)C1=O)Nc1ccccc1F (stereo not drawn) has an inhibition of 11.6%.
With COc1cc(/C=C(\C#N)C(=O)NCC2CCCO2)cc(OC)c1OC (stereo not drawn) the inhibition was 2.41%.
For CCCCCCN1C=CC=C/C1=C/C=C(C#N)C#N, the inhibition was -1.95%.
In the case of CCCOc1ccc(C(=O)C(CN2CCOCC2)c2ccccc2)cc1 (stereo not drawn), the inhibition is reported as 78.9%.
For COc1ccc(C(O)C(CN2CCOCC2)c2ccccc2)cc1F (stereo not drawn), the inhibition was -9.62%.
Work on CCCCOc1ccc(C(=O)C(CN2CCOCC2)c2ccccc2)cc1 (stereo not drawn) yielded an inhibition of 66.5%.
Compound COc1ccc(C(=O)CN2CCOCC2)cc1F has an inhibition of -8.03%.
For CC(NC1CCCCC1)C(O)C12CC3CC(CC(C3)C1)C2 (stereo not drawn), the inhibition was -0.62%.
With CCn1nc(C(=O)OCC(=O)c2cc(C)n(Cc3cccs3)c2C)c2ccccc2c1=O the inhibition was -3.97%.
In the case of CN1CCN(NC(=O)c2cccc(C(F)(F)F)c2)CC1, the inhibition is reported as -1.25%.
CCNc1nc(NC(C)(C)C)nc(N(C#N)CC)n1 gave an inhibition of 2.33%.
Cc1cccn2c(=O)c(C=Nc3ccccc3)c(NCCO)nc12 gave an inhibition of 2.59%.
For COc1ccc(Nc2nc3c(C)cccn3c(=O)c2C=NCc2ccccc2)cc1, the inhibition was 10.2%.
For COc1cc(C(=O)OCC(=O)NC2CCS(=O)(=O)C2)c([N+](=O)[O-])cc1OC (stereo not drawn), the inhibition was -0.03%.
COC(CC(=O)NNC(=S)Nc1ccc(Cl)cc1)OC gave an inhibition of 4.27%.
Compound CCOC(=O)C1=C(N)N(c2ccc(N3CCCCC3)cc2)C(=O)C1 has an inhibition of -16.5%.
Cc1ccc([N+](=O)[O-])cc1NC(=O)CN(C(=O)c1ccc(Cl)cc1)C1CCCCC1 showed an inhibition of 3.68%.
With O=C(CN(C(=O)c1ccccc1Cl)C1CCCCC1)Nc1ccc(Cl)c([N+](=O)[O-])c1 the inhibition was -3.85%.
Cc1ccccc1NC(=O)C(=O)NCCCN1CCOCC1 showed an inhibition of -3.37%.
For COc1cccc(OCCNC(=O)c2cccc(OC)c2)c1, the inhibition was 4.61%.
For COc1cccc(C(=O)/C=C/c2ccc(SC)cc2)c1, the inhibition was 5.8%.
With COc1cc(/C=C/C(=O)c2ccc(O)cc2)ccc1OCC#N the inhibition was 17.5%.
For COc1cc(/C=C/C(=O)c2ccc(C)c([N+](=O)[O-])c2)cc(OC)c1O, the inhibition was 9.83%.
Compound O=C(NCCOc1ccccc1)c1cc(C(=O)NCCOc2ccccc2)cc([N+](=O)[O-])c1 has an inhibition of 15.8%.
With COc1cc(/C=C/C(=O)c2ccc(C)cc2)ccc1OCC#N the inhibition was 8.8%.
COc1cc(C(=O)O/N=C(\N)c2cccc([N+](=O)[O-])c2)cc(OC)c1OC showed an inhibition of -4%.
With COc1cccc(/C=C/C(=O)c2ccc(C)c([N+](=O)[O-])c2)c1 the inhibition was 17.5%.
In the case of CC(=O)c1c(C)[nH]c(C(=O)CSc2nnc(CN3CCCCCC3=O)n2-c2ccccn2)c1C, the inhibition is reported as -2.46%.
For Cc1ccc(C(=O)N(c2ccccc2)C2CC(C)N(C(=O)c3ccco3)c3ccccc32)cc1 (stereo not drawn), the inhibition was 0.9%.
Compound CCn1c(SCC(=O)Nc2nccs2)nnc1-c1ccccc1 has an inhibition of -4.51%.
Compound Clc1cc2nc[nH]c2cc1Cl has an inhibition of -8.63%.
Work on CCCc1cc(=O)[nH]c(SCc2csc(-c3ccccc3)n2)n1 yielded an inhibition of -1.65%.
For Nc1nnc(-c2cccc(F)c2)s1, the inhibition was 1%.
In the case of CC1CN(c2ccc(S(=O)(=O)N3CCOCC3)cn2)CC(C)O1 (stereo not drawn), the inhibition is reported as -1.99%.
Compound CC(=O)c1cc(C#N)c(SCc2ccc(F)cc2)nc1C has an inhibition of -3.8%.
Cc1ccc(S(=O)(=O)CCN2CCC(n3cccc3)CC2)cc1 gave an inhibition of -2.9%.
Work on O=C(/C=C/c1ccc(N2CCCCC2)c([N+](=O)[O-])c1)c1ccc(O)cc1 yielded an inhibition of 52.4%.
Compound COc1cc(/C=C/C(=O)OCC(=O)NC(=O)NC(C)C)ccc1OCC#N has an inhibition of 11.7%.
With COc1ccc(Oc2ccc(/C=C/C(=O)c3cccc(OC)c3)cc2[N+](=O)[O-])cc1 the inhibition was 4.34%.
Work on COc1cc(/C=C/C(=O)OCC(=O)NC(=O)NC(C)(C)C)ccc1OCC#N yielded an inhibition of 53.3%.
Compound COc1cc(/C=C/C(=O)O)cc(OC)c1OC has an inhibition of -1.87%.
For O=C(/C=C/c1cccc([N+](=O)[O-])c1)Nc1cccc(NC(=O)c2cccs2)c1, the inhibition was 13.1%.
In the case of O=C(/C=C/c1cccc([N+](=O)[O-])c1)Nc1ccc(NC(=O)c2cccs2)cc1, the inhibition is reported as 3.17%.
Compound COc1cc(/C=C/C(=O)c2ccccc2O)cc(OC)c1OC has an inhibition of -1.73%.
For CCN(C(=O)CSc1nnc(-c2ccc(Cl)cc2)n1C)C1CCS(=O)(=O)C1 (stereo not drawn), the inhibition was 1.77%.
O=C(NCc1nnc(SCC(=O)N2CCOCC2)o1)c1cccs1 gave an inhibition of 3.48%.
For COc1ccc(-n2cc(CNCCN3CCOC3=O)c(-c3ccccc3Cl)n2)cc1, the inhibition was 2.78%.
For COC(=O)NC(NC(=S)Nc1cccc(C)c1)C(Cl)(Cl)Cl (stereo not drawn), the inhibition was -2.36%.
CN(C)/C=C/C(=O)c1cccc([N+](=O)[O-])c1 gave an inhibition of 6.88%.
In the case of O=C(/C=C/c1ccc([N+](=O)[O-])cc1)NC1CC2CCC1C2 (stereo not drawn), the inhibition is reported as 73.7%.
Work on O=C(/C=C/c1ccccc1F)c1ccoc1 yielded an inhibition of 2.06%.
In the case of O=C(/C=C/c1ccccc1)NC1CC2CCC1C2 (stereo not drawn), the inhibition is reported as 0.01%.
Compound O=c1c2ccccc2ncn1CCOCCOc1cccc(Br)c1 has an inhibition of -2.48%.
For CC(C)(C)c1ccc(OCCOc2ccc(C(C)(C)C)cc2NC=O)c(NC=O)c1, the inhibition was 7.57%.
In the case of Cc1cc(NC(=O)CSc2ccc(-c3cccc([N+](=O)[O-])c3)nn2)no1, the inhibition is reported as 13.3%.
Cn1c(O)c(N=NC(=O)C2COc3ccccc3O2)c2ccccc21 (stereo not drawn) showed an inhibition of 2.52%.
Compound COc1ccc(Br)cc1CN(C)C(C)C(=O)Nc1cc([N+](=O)[O-])ccc1OC (stereo not drawn) has an inhibition of 6.06%.
For O=Nc1c(O)n(Cc2cccc(Cl)c2)c2ccccc12, the inhibition was -7.32%.
Compound c1ccc(Cc2nn3c(COc4ccccc4)nnc3s2)cc1 has an inhibition of 8.35%.
CSc1nc(C)c(Cc2c(F)cccc2Cl)c(=O)[nH]1 gave an inhibition of -5.44%.
For C=C(C)C1CC=C(CN2CC(C)OC(C)C2)CC1 (stereo not drawn), the inhibition was -0.53%.
For COC(=O)COc1c(Cl)cc(Cl)c2ccc(C)nc12, the inhibition was 70.4%.
Cc1ccc2c(Cl)cc(Cl)c(OCC(=O)N(C(C)C)C(C)C)c2n1 gave an inhibition of 7.37%.
For Cc1ccc(NC(=O)CN(C)C(=O)COc2c(Cl)cc(Cl)c3ccc(C)nc23)cc1, the inhibition was 5.82%.
Cc1ccc2c(Cl)cc(Cl)c(OCC(=O)O)c2n1 gave an inhibition of -9.9%.
